Tests used:
Test in all cases: DAPPL (digital affinity profiling via proximity ligation, sequencing); 10 mM Tris-HCl pH 7.5, 50 mM NaCl, 1 mM DTT, 4% glycerol, room temperature, 30 min; GST-TFs on glutathione beads, 16-mer random dsDNA library, 0.1% formaldehyde crosslink after washing; high values mean tight binding
Details in all cases: protein: recombinant; tags: N-terminal GST; dsDNA, one strand shown
FEV = target: T1, FEV (Homo sapiens, UniProt Q99581 1-238)
T1 sequence: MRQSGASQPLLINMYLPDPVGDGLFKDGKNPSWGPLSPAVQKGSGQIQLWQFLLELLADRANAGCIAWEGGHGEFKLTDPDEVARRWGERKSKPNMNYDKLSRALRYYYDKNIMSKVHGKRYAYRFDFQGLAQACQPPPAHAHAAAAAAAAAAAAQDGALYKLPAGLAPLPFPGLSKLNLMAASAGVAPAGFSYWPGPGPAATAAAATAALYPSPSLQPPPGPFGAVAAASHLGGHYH
In short: (§1)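 Binding signal is each hexamer's read frequency for a factor divided by its frequency in the tag-only sample. The factors were GST-fused human transcription factors from yeast, captured on glutathione beads, DNA-barcoded and pooled with that sample. Pools were incubated with 200 nmole of a random double-stranded 16-mer DNA library in Tris/NaCl/DTT/glycerol buffer at room temperature for 30 min, then washed, crosslinked with 0.1% formaldehyde, proximity-ligated with BsaI/T4 ligase (1 h, 37 °C), PCR-amplified and sequenced on an Illumina NextSeq500.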

ETV5 = ETV5 (Homo sapiens, UniProt P41161 1-510)
In short: as §1

SPIC = target: T2, SPIC (Homo sapiens, UniProt Q8N5J4 1-248)
T2 sequence: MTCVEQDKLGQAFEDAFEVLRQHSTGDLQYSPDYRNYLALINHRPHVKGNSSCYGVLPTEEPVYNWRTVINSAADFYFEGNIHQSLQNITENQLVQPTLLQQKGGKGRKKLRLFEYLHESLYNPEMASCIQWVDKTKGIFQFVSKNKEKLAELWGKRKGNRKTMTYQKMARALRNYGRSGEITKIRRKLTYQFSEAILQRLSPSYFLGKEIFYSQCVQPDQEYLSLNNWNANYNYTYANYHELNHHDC
In short: as §1

ELF4 = ELF4 (Homo sapiens, UniProt Q99607 1-663)
In short: as §1

ELK4 = target: T3, ELK4 (Homo sapiens, UniProt P28324-2 1-405)
T3 sequence: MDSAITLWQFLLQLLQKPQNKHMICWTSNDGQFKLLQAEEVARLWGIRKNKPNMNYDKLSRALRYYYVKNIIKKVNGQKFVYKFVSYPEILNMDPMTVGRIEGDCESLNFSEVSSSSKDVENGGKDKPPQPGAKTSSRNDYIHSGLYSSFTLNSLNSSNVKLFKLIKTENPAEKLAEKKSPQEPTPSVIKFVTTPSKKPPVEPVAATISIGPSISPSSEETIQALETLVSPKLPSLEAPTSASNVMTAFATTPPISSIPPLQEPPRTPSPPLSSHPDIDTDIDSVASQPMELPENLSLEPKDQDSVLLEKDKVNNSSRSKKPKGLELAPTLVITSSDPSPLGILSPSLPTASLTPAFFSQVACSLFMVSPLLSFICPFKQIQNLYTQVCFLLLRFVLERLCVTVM
In short: as §1

ETV2 = target: T4, ETV2 (Homo sapiens, UniProt O00321 1-342)
T4 sequence: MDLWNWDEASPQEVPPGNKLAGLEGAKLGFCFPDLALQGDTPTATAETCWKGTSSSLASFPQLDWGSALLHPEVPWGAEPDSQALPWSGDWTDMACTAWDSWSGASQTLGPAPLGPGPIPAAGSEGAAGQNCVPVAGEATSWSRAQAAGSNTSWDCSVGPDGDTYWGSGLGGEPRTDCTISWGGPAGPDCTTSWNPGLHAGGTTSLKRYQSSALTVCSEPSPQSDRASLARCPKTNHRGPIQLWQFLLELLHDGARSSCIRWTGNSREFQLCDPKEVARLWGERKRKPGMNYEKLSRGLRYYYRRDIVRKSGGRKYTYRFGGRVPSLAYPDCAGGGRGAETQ
In short: as §1

ELF3 = target: T5, ELF3 (Homo sapiens, UniProt P78545 1-371)
T5 sequence: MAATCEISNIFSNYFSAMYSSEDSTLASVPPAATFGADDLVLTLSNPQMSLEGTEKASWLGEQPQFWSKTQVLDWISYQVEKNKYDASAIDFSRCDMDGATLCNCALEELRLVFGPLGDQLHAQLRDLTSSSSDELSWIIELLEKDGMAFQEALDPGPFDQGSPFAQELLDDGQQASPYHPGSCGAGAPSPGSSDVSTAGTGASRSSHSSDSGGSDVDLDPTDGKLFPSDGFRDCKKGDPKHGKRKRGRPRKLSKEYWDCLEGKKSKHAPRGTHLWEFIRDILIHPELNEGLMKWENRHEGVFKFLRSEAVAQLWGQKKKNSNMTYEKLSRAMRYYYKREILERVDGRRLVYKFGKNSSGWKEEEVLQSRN
In short: as §1

CRX = CRX (Homo sapiens, UniProt O43186 1-299)
In short: as §1

ETV1 = ETV1 (Homo sapiens, UniProt P50549 1-477)
In short: as §1

ERF = target: T6, ERF (Homo sapiens, UniProt P50548 1-548)
T6 sequence: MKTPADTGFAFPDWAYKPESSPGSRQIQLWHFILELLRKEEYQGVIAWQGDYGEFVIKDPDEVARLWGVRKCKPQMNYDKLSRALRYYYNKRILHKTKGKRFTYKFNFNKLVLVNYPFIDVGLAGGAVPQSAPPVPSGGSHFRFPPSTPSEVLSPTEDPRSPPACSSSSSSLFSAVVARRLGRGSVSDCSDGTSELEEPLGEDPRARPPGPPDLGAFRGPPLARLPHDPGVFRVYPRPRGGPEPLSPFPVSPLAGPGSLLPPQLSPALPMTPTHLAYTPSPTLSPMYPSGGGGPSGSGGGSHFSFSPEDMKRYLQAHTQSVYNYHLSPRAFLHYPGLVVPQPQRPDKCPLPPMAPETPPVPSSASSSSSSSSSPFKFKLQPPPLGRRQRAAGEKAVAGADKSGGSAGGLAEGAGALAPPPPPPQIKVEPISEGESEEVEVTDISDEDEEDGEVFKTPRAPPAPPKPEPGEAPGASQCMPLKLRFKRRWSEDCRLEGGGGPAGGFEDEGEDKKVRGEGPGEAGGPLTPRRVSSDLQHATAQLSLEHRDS
In short: as §1

ETV3L = target: T7, ETV3L (Homo sapiens, UniProt Q6ZN32 1-361)
T7 sequence: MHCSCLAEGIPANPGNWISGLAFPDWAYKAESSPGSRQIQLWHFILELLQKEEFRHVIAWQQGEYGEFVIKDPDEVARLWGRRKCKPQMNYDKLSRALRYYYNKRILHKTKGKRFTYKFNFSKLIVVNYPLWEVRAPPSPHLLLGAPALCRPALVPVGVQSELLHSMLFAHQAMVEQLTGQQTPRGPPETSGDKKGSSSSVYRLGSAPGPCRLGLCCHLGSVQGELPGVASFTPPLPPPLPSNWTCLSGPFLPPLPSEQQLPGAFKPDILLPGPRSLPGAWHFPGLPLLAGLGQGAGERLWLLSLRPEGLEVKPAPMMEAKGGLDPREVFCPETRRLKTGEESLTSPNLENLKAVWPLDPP
In short: as §1

ETS2 = target: T8, ETS2 (Homo sapiens, UniProt P15036 1-469)
T8 sequence: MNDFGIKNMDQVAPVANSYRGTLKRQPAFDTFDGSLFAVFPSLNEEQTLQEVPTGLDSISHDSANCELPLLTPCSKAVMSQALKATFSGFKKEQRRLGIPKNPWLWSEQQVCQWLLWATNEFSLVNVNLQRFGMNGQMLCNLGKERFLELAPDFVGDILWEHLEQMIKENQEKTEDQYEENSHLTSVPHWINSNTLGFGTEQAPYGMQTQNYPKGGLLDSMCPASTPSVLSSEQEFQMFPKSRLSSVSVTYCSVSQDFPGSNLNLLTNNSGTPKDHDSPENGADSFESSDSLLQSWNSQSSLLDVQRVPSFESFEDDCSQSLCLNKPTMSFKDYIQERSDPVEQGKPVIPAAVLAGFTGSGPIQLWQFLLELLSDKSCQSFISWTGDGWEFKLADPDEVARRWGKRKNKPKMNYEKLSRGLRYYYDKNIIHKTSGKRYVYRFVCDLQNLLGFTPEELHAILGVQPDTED
In short: as §1

SPDEF = target: T9, SPDEF (Homo sapiens, UniProt O95238 1-335)
T9 sequence: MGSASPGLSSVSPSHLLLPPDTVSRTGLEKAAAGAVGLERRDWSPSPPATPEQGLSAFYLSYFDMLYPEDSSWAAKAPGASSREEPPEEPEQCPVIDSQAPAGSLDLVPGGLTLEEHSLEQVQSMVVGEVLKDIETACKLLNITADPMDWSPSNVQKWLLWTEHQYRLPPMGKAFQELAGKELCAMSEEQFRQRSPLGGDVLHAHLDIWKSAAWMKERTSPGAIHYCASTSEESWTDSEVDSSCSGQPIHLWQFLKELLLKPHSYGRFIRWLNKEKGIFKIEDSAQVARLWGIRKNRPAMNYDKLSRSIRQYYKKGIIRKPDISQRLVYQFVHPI
In short: as §1

ETV7 = target: T10, ETV7 (Homo sapiens, UniProt Q9Y603 1-341)
T10 sequence: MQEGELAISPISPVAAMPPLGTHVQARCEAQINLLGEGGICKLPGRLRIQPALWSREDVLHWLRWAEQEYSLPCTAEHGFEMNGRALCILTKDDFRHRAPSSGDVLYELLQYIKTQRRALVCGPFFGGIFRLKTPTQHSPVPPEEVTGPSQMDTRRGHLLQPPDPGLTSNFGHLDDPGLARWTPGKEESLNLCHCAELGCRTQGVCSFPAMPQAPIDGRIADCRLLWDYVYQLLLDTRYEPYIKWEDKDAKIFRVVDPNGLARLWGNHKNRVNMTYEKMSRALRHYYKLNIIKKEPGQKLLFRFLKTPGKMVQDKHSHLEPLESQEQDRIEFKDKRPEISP
In short: as §1

ELF5 = target: T11, ELF5 (Homo sapiens, UniProt Q9UKW6-2 1-255)
T11 sequence: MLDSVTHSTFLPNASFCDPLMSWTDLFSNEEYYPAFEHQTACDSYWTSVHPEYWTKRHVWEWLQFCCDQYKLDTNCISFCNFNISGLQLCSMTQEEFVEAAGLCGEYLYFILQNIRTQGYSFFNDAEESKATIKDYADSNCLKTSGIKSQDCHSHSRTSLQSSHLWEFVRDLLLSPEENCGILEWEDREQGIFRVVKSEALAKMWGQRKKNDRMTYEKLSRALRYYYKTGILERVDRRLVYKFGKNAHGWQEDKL
In short: as §1

ETV3 = target: T12, ETV3 (Homo sapiens, UniProt P41162-2 1-143)
T12 sequence: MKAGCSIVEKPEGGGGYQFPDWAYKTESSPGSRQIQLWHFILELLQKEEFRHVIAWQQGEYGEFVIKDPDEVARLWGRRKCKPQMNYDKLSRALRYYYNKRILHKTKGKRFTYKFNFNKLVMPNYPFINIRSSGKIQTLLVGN
In short: as §1

ETV6 = ETV6 (Homo sapiens, UniProt P41212 1-452)
In short: as §1

Sequence of ELF4 (Q99607 whole entry): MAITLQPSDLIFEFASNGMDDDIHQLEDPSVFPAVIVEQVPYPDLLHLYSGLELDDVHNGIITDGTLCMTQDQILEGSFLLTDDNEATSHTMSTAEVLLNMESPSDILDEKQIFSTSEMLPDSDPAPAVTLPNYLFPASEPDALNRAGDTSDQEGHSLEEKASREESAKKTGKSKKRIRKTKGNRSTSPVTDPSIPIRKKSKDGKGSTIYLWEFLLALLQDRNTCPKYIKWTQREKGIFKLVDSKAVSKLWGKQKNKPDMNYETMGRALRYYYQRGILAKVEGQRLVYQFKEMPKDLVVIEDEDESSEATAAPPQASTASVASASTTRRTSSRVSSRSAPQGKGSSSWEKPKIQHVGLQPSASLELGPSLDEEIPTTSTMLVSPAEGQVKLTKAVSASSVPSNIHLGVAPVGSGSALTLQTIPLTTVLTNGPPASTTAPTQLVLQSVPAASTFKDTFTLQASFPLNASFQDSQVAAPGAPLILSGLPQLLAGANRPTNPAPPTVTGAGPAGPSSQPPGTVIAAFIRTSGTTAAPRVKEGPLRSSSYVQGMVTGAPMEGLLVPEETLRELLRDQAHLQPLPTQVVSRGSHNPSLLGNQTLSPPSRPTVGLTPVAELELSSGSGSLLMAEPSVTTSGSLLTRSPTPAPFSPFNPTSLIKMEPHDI
Sequence of ETV1 (P50549 whole entry): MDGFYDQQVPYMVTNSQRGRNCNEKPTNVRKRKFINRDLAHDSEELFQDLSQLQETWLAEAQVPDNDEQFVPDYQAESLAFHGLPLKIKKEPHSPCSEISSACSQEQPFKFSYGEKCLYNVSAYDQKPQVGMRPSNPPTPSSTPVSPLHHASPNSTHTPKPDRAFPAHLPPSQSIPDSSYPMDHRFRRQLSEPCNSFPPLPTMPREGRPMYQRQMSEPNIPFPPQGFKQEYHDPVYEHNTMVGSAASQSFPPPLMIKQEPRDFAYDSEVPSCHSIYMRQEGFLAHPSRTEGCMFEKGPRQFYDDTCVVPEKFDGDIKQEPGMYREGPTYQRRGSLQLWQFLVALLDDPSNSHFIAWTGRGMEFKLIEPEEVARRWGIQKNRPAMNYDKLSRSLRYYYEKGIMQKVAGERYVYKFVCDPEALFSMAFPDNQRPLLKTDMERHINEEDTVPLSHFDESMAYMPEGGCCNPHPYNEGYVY
Sequence of ETV5 (P41161 whole entry): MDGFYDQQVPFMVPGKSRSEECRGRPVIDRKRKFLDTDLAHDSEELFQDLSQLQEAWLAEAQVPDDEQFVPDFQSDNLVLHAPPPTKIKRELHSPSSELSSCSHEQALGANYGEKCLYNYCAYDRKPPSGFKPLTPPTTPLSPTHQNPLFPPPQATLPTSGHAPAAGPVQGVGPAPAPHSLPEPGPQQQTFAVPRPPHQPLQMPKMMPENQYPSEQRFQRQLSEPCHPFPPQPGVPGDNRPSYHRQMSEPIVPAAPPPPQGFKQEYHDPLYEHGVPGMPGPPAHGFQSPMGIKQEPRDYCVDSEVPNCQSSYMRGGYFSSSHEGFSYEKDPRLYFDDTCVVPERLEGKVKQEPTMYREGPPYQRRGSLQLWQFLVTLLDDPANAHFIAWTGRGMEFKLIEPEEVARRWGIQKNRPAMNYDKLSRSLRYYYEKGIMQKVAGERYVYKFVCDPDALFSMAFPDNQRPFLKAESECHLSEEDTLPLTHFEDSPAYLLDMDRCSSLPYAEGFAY
Sequence of ETV6 (P41212 whole entry): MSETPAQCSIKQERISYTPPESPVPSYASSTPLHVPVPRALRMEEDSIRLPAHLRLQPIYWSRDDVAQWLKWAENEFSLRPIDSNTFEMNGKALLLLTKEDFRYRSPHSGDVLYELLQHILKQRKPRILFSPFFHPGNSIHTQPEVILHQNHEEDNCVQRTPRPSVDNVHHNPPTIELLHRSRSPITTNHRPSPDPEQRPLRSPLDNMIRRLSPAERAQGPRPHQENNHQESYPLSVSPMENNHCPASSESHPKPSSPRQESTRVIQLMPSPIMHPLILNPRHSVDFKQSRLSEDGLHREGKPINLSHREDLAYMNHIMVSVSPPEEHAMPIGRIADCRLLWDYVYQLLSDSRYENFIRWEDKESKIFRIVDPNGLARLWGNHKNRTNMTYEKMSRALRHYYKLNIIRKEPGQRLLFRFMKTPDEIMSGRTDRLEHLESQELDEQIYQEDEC
Sequence of CRX (O43186 whole entry): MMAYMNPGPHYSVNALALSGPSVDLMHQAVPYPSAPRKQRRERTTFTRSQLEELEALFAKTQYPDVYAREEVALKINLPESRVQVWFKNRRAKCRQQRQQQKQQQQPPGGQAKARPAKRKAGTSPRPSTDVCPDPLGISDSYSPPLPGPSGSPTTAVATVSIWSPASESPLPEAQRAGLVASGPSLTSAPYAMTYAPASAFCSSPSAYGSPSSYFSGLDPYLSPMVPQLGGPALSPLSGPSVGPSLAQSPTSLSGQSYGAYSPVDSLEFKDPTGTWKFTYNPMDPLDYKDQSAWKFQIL

**Q.** For CCATCA, which binding signal (FEV) is on record?
**A.** 1.13 fold enrichment (6-mer frequency, TF over GST control)

**Q.** And the binding signal (ETV5)?
**A.** 1.23 fold enrichment (6-mer frequency, TF over GST control)

**Q.** What about the binding signal (SPIC) of the same sequence?
**A.** 1.09 fold enrichment (6-mer frequency, TF over GST control)

**Q.** What about the binding signal (ELF4) of the same sequence?
**A.** 1.2 fold enrichment (6-mer frequency, TF over GST control)

**Q.** And the binding signal (ELK4)?
**A.** 1.24 fold enrichment (6-mer frequency, TF over GST control)

**Q.** What about the binding signal (ETV2) of the same sequence?
**A.** 1.11 fold enrichment (6-mer frequency, TF over GST control)

**Q.** And the binding signal (ELF3)?
**A.** 1.28 fold enrichment (6-mer frequency, TF over GST control)

**Q.** And the binding signal (CRX)?
**A.** 1.04 fold enrichment (6-mer frequency, TF over GST control)

**Q.** What about the binding signal (ETV1) of the same sequence?
**A.** 1.13 fold enrichment (6-mer frequency, TF over GST control)

**Q.** And the binding signal (ERF)?
**A.** 1.29 fold enrichment (6-mer frequency, TF over GST control)

**Q.** What about the binding signal (ETV3L) of the same sequence?
**A.** 1.19 fold enrichment (6-mer frequency, TF over GST control)

**Q.** What about the binding signal (ETS2) of the same sequence?
**A.** 1.17 fold enrichment (6-mer frequency, TF over GST control)

**Q.** What about the binding signal (SPDEF) of the same sequence?
**A.** 1.12 fold enrichment (6-mer frequency, TF over GST control)

**Q.** What about the binding signal (ETV7) of the same sequence?
**A.** 1.25 fold enrichment (6-mer frequency, TF over GST control)

**Q.** And the binding signal (ELF5)?
**A.** 1.12 fold enrichment (6-mer frequency, TF over GST control)

**Q.** And the binding signal (ETV3)?
**A.** 1.12 fold enrichment (6-mer frequency, TF over GST control)

**Q.** What about the binding signal (ETV6) of the same sequence?
**A.** 1.05 fold enrichment (6-mer frequency, TF over GST control)

— publication PMC7862700, “An all-to-all approach to the identification of sequence-specific readers for epigenetic DNA modifications on cytosine”
